Unmarked numbers belong to inactive results. How the calls were made is not given here.
molecular target: Pantothenate synthetase (Mycobacterium tuberculosis (strain ATCC 25618 / H37Rv)) (UniProt P9WIL5); experiment: Coupled enzyme confirmation of inhibitors against recombinant Mtb PanC (AID 375); settings: coupled enzyme assay; at 10 µM, active compounds read high;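 further: 0% = full reaction with vehicle and 100% = no enzyme background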
Sequence (P9WIL5 whole entry, looked up): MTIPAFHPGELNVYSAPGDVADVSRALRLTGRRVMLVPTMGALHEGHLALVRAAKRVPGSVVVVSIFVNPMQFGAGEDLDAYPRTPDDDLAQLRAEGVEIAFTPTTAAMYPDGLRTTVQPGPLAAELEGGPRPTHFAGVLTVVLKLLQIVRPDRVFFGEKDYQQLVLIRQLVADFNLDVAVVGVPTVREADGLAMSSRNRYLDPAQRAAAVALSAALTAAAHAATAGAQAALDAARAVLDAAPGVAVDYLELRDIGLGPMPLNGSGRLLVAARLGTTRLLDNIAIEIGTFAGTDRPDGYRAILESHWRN

Compound | inhibition
CCOC(=O)c1ccc2nc(NC(NC(C)=O)(C(=O)OC)C(F)(F)F)sc2c1 (stereo not given) | 2%
N#CC1=C(SCc2ccccc2)NC(=O)C(C#N)C12CCCC2 (stereo not given) | 2%
O=c1ccc2cc3c([nH]c4ccc(Br)cc43)oc-2c1O | 0%
CCOC(=O)Cn1nnnc1CN(Cc1ccc(OC)cc1)Cc1cc2cc(C)ccc2[nH]c1=O | 1%
COc1cc(C)c(Br)cc1S(=O)(=O)N1CCOCC1 | 2%
CC(C)N(C(=O)CSc1nnc(-c2cc3ccccc3cc2O)n1Cc1ccco1)C(C)C | 1%
CCOC(=O)c1ccc(N2C(=O)CC(NC3CCN(C(=O)c4ccc(F)cc4)CC3)C2=O)cc1 (stereo not given) | 1%
CCOCC(=O)Nc1nc2c(s1)C(=O)CC(C)(C)C2 | 5%
CCN(CC)S(=O)(=O)c1ccc2oc(C(=O)N3CCOCC3)c(C)c2c1 | 0%
COc1cc(C(N)=O)ccc1OCc1ccccc1 | 3%
CCCNS(=O)(=O)c1ccc(OCC(=O)NCc2ccc3c(c2)OCO3)cc1 | 2%
COCCSc1ccccc1C(=O)Nc1nncs1 | 0%
COc1ccc(OC)c(C2C(C#N)=C(N)Oc3cc(C)[nH]c(=O)c32)c1 (stereo not given) | 0%
COc1ccc(C(CNC(=O)c2cc(C)oc2C)N2CCOCC2)cc1 (stereo not given) | 0%
CCNC(=O)N(C)c1nncnc1C(=O)NC | 0%
CS(=O)(=O)c1ncc(Cl)c(C(=O)Nc2ccc(N3CCOCC3)cc2)n1 | 2%
O=C(OCc1cc2ccccc2[nH]c1=O)c1ccncc1 | 7%
CC(=O)NCCCCCCNC(C)=O | 0%
Cc1cccc(C)c1OCc1nnc(SCC(=O)Nc2ccccc2F)o1 | 0%
COC(=O)CCC(=O)Nc1ccc(OC)cc1 | 0%

Compound | inhibition
Cc1cc(C)c(C(=O)Nc2ccc(S(=O)(=O)Nc3onc(C)c3C)cc2)c(C)c1 | 8%
COc1cccc2cc(C(=O)n3ccc(C)n3)c(=O)oc12 | 1%
COc1ccc(S(=O)(=O)NCc2ccc(C(=O)O)cc2)cc1 | 0%
CCCCCc1c(O)nc(SCC(=O)NCC2CCCO2)[nH]c1=O (stereo not given) | 6%
O=C(CN(CC1CCCO1)C(=O)CCC(=O)Nc1ccccn1)NCC1CCCO1 (stereo not given) | 8%
CCOc1cc(C2/C(=C(/O)c3ccc(OC(C)C)cc3)C(=O)C(=O)N2CCCOC)ccc1O (stereo not given) | 0%
CS(=O)(=O)N1CCCC(C(=O)N2CCOCC2)C1 (stereo not given) | 6%
COc1cccc(CN2C(=O)C3(C(C#N)=C(N)OC4=C3C(=O)CCC4)c3ccccc32)c1 (stereo not given) | 0%
CN(C)c1cccc(NC(=O)CCc2ccccc2)c1 | 0%
CC(C)OC(=O)c1cc(=O)[nH]c2ccccc12 | 0%
Cc1noc(C)c1C(=O)Nc1ccc(Cl)cc1C(F)(F)F | 4%
CCC(NS(=O)(=O)c1ccc(C)cc1)C(=O)N1CCC2(O)CCCCC2C1 (stereo not given) | 6%
COc1ccc(C2(C(=O)Nc3cc(C)on3)CCOCC2)cc1 | 2%
CCOC(=O)CSC1=C(C#N)C(c2ccc(Cl)cc2)C(C(=O)OC)C(=O)N1 (stereo not given) | 0%
COc1ccc2[nH]c(=O)c(CN(Cc3cccs3)S(=O)(=O)c3cccc4nsnc34)cc2c1 | 0%
O=C(CSc1nnc(-c2cccs2)o1)N1CCOCC1 | 0%
Cc1cc(C)n2cc(CSc3nnnn3-c3ccc(Cl)cc3)nc2n1 | 0%
O=C(/C=C1\NC2(CCCC2)Cc2ccccc21)N1CCOCC1 | 0%
CCOC(=O)CNC(=O)C(Cc1ccccc1)NS(=O)(=O)c1ccc2c(c1)CCC(=O)N2 (stereo not given) | 0%
O=C(C1CCCCC1)N1CC(=O)N2CCc3ccccc3C2C1 (stereo not given) | 3%

From PubChem BioAssay
